Sampled rows, rich in hits. Any-hit rate of the full collection: about 19%.
KB-3-1 tox – qHTS assay for MDR1-selective chemotherapeutics: Primary screen using the parental adenocarcinoma cell KB-3-1 | KB-3-1 viability, CellTiter-Glo ATP luminescence, 72 h | Potency, µM (doses to about 46.1 µM), most hits filed as cytotoxic | AID 1347075, 2019 | actives 1.4% (n = 400,000); note: nearly all actives have a fitted effect of over 60% in size
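Parental KB-3-1 viability, qHTS format: 72 h compound exposure, 37 °C; CellTiter-Glo; media-only wells and DMSO plates as controls; concentration-effect fits on corrected data.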
KB-V1 MDR tox – qHTS assay for MDR1-selective chemotherapeutics: Primary screen using the drug-selected MDR subline cells KB-V1; KB-V1 MDR cells viability, CellTiter-Glo, 72 h; Potency, µM (series often up to 46.1 µM), most hits filed as cytotoxic; actives 3.4% (n = 400,000); AID 1347076, 2019; note: nearly all actives have a fitted effect of over 60% in size
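Readout: CellTiter-Glo luminescence, 10 min after addition. Cells: KB-V1 MDR subline, 72 h at 37 degrees C with compound. Analysis: corrected, normalized data fitted to concentration-effect curves.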
HT1080-NT tox – qHTS for induction of synthetic lethality in tumor cells producing 2HG: qHTS for the HT-1080-NT fibrosarcoma cell line. Potency, µM (doses to about 46.1 µM), for the others: at the top dose activity, negative = less viability, actives largely listed as cytotoxic. HT-1080-NT fibrosarcoma viability, CellTiter-Glo ATP luminescence, 48 h. actives 1.6% (n = 360,000);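 note: NT is the 2HG producing partner of a matched IDH1 knockdown line; 0% = DMSO-treated cells and -100% = media-only wells without cells; nearly all actives have a fitted effect of over 55% in size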
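750 cells/well, RPMI + 5% FBS; 2 h settle, compound pin-transfer, 48 h at 37 degrees C. CellTiter-Glo 10 min RT, luminescence. Normalized to DMSO and media-only wells.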
TDP1 cell CPT – qHTS for Inhibitors of human tyrosyl-DNA phosphodiesterase 1 (TDP1): qHTS in cells in presence of CPT | actives 12% (n = 420,000) | Potency, µM (doses to about 46.2 µM), for the others: top-dose activity change, negative = growth inhibition, actives largely listed as inhibitors | chicken DT40 Tdp1-/-;hTDP1 cells + 20 nM CPT, ATP luminescence, 48 h | AID 686979, 2013; note: nearly all actives have a fitted effect of over 55% in size
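Chicken DT40 Tdp1-/- cells stably complemented with human TDP1 were seeded at 400 cells/well in medium containing 20 nM camptothecin, exposed to pin-transferred compounds, and grown at 37 °C for at least 48 hr. Viability was read as ATP luminescence.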
HT1080 IDH1KD tx – qHTS for induction of synthetic lethality in tumor cells producing 2HG: qHTS for the HT-1080-IDH1KD cell line; AID 686971, 2013; Potency, µM (highest dose often 46.1 µM), without a hit: top-dose activity, negative = toxicity, hits mostly cytotoxic; actives 2% (n = 360,000); HT-1080 IDH1 knockdown viability, ATP luminescence, 48 h;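 note: 0% = DMSO wells and -100% = cell-free medium wells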
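Viability of IDH1-knockdown HT-1080 fibrosarcoma cells was assessed by CellTiter-Glo after 48 h at 37 °C with titrated compound; concentration-effect curves were classified by fit quality and response size.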
TDP1 cell noCPT – qHTS for Inhibitors of human tyrosyl-DNA phosphodiesterase 1 (TDP1): qHTS in cells in absence of CPT | actives 15% (n = 420,000) | Potency, µM (series often up to 46.2 µM), for inactives: top-dose activity change, negative = growth inhibition, most hits filed as inhibitors | DT40 Tdp1-/- hTDP1 cells, no CPT, ATP luminescence, 48 h; note: nearly all actives have a fitted effect of over 55% in size
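Stably hTDP1-transfected Tdp1-null chicken DT40 cells were treated with library compounds minus camptothecin and grown for at least 48 hr at 37 °C, after which cellular ATP was quantified by luminescence.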
Starred values were filed as active, the others as inactive; i = inactive; ? = inconclusive; / = no result shown; [ ] = remark or other dose. Calls come from the whole dose curve; as a rule, active = well fitted curve in the direction sought with a large enough effect; inconclusive = small, poorly fitted or top-dose-only effect, or another doubt; inactive = no such curve, though single readings can be large; an effect the other way counts as inactive or inconclusive. Unless noted, % is set by controls: 0 for no effect and ±100 for the full control effect; potency is the fitted concentration of half-maximal effect.

SMILES | KB-3-1 tox | KB-V1 MDR tox | HT1080-NT tox | TDP1 cell CPT | HT1080 IDH1KD tx | TDP1 cell noCPT
O=C(NC(Nc1ncc(S(=O)(=O)c2ccc([N+](=O)[O-])cc2)s1)(C(F)(F)F)C(F)(F)F)c1ccc(Cl)cc1 | 21µM* | ? | 3.3µM* | ? | ? | 15µM*
C=CCc1ccccc1OCC(=O)NNC(=S)NCc1ccccc1 | / | / | -10% | 6.5µM* | -16% | 5.2µM*
CCOC(=O)c1ccc(NC(=O)NC2CC3CCC(C2)N3Cc2nnnn2C(C)(C)C)cc1 (stereo not given) | i | i | -25% | -10% | -6% | -17%
Cc1cccc(-c2nn(-c3ccccc3)cc2C(=O)N2CCN(C3CCS(=O)(=O)C3)CC2)c1 (stereo not given) | i | 16µM* | -3% | -4% | 1% | -6%
CC(C)CC1C(=O)N(Cc2cn(CCC3OCCCO3)nn2)CCS(=O)(=O)N1Cc1ccc(-c2ccccc2)cc1 (stereo not given) | i | i | 1% | ? | -1% | ?
CC(Oc1ccc(Br)cc1)C(=O)Nc1nc(-c2ccccn2)cs1 (stereo not given) | ? | ? | ? | 4.6µM* | ? | 3.3µM*
COc1ccccc1N1CCN(C(=O)c2cnn(-c3ccc(C)c(C)c3)c2C2CCN(C(=O)OC(C)(C)C)CC2)CC1 | 21µM* | i | / | 21µM* | / | 21µM*
COc1ccc(Oc2ncc3nc(-c4cccs4)c(=O)n(Cc4cccs4)c3n2)cc1 | / | / | / | -5% | / | -11%
CSc1ccccc1NC(=O)Nc1ccc(Cl)cc1 | i | i | 14µM* | 21µM* | ? | -30%
Cc1ccc(C(=O)N2CC=C(c3ccccc3)CC2)o1 | i | i | 16% | ? | 18% | ?
CCCn1c(COc2cccc(C)c2)nc2ccccc21 | i | i | / | ? | / | 21µM*
COc1ccc(NC(=O)N2CC[C@@]3(CCCN(S(C)(=O)=O)C3)C2)cc1 | / | / | / | -2% | / | -2%
COc1ccc(/C=N/NC(=O)c2ccc(F)cc2)cc1CN1CCc2cc(OC)c(OC)cc2C1C (stereo not given) | i | i | ? | ? | ? | 18µM*
CC(=O)N1CCN(C(=O)COc2ccc3oc4c(c3c2)CCCC4)CC1 | i | i | 8% | -16% | 11% | -29%
O=C(OCC(=O)N1N=C(c2ccc(Cl)cc2)CC1c1ccco1)c1ccccc1O (stereo not given) | ? | i | -8% | ? | -18% | ?
O=S(=O)(c1ccc(Cl)cc1)N1CCN(c2nc(C(F)(F)F)nc3ccccc23)CC1 | i | i | 10% | ? | 10% | ?
Cc1cccc(/C=C2\Sc3ccc(C(=O)NCC4CCCO4)cc3N(C)C2=O)c1 (stereo not given) | i | i | -2% | 13% | -4% | ?
COc1ccc(N2C(=O)CS(=O)(=O)C23C(=O)N(Cc2ccccc2F)c2ccccc23)cc1Cl (stereo not given) | i | i | / | ? | / | ?
CN(Cc1ccccc1)Cc1nc2c(c(=O)n(C)c(=O)n2C)n1CCCc1ccccc1 | i | 16µM* | 14% | 18µM* | 21% | 16µM*
COc1ccc(CNC(=O)CSc2nccn(-c3ccc(F)c(F)c3)c2=O)cc1 | i | i | 1% | -6% | -1% | -18%
CCc1ccc(CN(C)CC(=O)Nc2ccccc2[N+](=O)[O-])cc1 | i | ? | 5% | ? | 1% | ?
CCn1c2ccccc2c2cc(NC(=O)c3cccc(OC)c3)ccc21 | ? | ? | 13µM* | 8.9µM* | ? | 7.9µM*
O=C(NNc1ccccc1[N+](=O)[O-])Nc1ccc(F)cc1F | i | i | -1% | ? | 2% | ?

Source: PubChem BioAssay
